Source: PubChem
FMDV inh = blocks foot and mouth disease virus; FMDV antiviral cell-based qHTS; Potency, µM (doses to about 57.9 µM), for inactives: at the top dose activity change, negative = inhibition, usual class: inhibitors; 410,000 compounds, 1.2% hits; AID 1159524; calls by dose curve; tested in HEK293T cells; note: read-out not given here; potency is the fitted concentration of half-maximal effect; nearly all actives have a fitted effect of over 45% in size
Lassa entry inh = Lassa virus entry inhibition; Lassa virus pseudotype entry inhibition, cell reporter; Potency, µM (titrated, usually from 37.9 µM), for the others: top-dose activity change, negative = inhibition, actives largely listed as inhibitors; 300,000 compounds, 1.2% hits; AID 540256; calls by dose curve; tested in HEK293 cells; note: potency is the fitted concentration of half-maximal effect; nearly all actives have a fitted effect of over 50% in size
HCMV inh = inhibitors of human cytomegalovirus. HFF cells, HCMV-luciferase reporter, 72 h; hits give low values. activity change, negative = inhibition, % at 57.5 µM. 410,000 compounds, 4.5% hits; in the data active = activity change below about -60%; inconclusive = no clear call, values can overlap the other calls; inactive = above about -39%
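Two-dose cell screen: HFF monolayers treated with compounds and infected with luciferase-expressing HCMV at 1 PFU/cell, 72 h at 37C, then lysed for luciferase measurement.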
Vaccinia Venus = vaccinia inhibition (Venus reporter); AID 720580; Vaccinia virus Venus reporter expression, fluorescence; Potency, µM (top dose mostly 36.5 µM), for inactives: at the top dose activity change, negative = inhibition, actives largely listed as inhibitors; 330,000 compounds, 0.46% hits; calls by dose curve; tested in A549 cells; note: potency is the fitted concentration of half-maximal effect; nearly all actives have a fitted effect of over 30% in size
Marburg entry inh = inhibitors of Marburg virus binding or cell entry | Marburg virus pseudotyped entry inhibition, cell reporter | Potency, µM (doses to about 37.8 µM), for inactives: at the top dose activity change, negative = inhibition, hits mostly inhibitors | 300,000 compounds, 1.8% hits | AID 540276; calls by dose curve; tested in HEK293 cells; note: potency is the fitted concentration of half-maximal effect
VACV mCherry inh = vaccinia inhibition (mCherry reporter) | Vaccinia virus mCherry reporter infection, fluorescence | Potency, µM (highest dose often 36.5 µM), inactives show at the top dose activity change, negative = inhibition, most hits filed as inhibitors | 310,000 compounds, 0.63% hits | AID 720579; calls by dose curve; tested in A549 cells; note: potency is the fitted concentration of half-maximal effect; nearly all actives have a fitted effect of over 35% in size
Starred values were filed as active, the others as inactive; i = inactive; u = inconclusive; x = not tested or not shown; [ ] = dose if it differs, or a comment. Shown are actives, neighbours in structure and some others; about 6.5% of the full set was active somewhere. % is set by controls: 0 for no effect and ±100 for the full control effect.

SMILES | FMDV inh | Lassa entry inh | HCMV inh | Vaccinia Venus | Marburg entry inh | VACV mCherry inh
O=S1(=O)CCSC[C@@H](CNCc2ccco2)N1 | x | u | 1 | x | x | x
Cc1cnc(-n2ncc(C(=O)N(C)CCc3ccccn3)c2-c2cccs2)nc1-c1ccc(F)cc1 | -15% | x | x | -5% | x | -17%
Cc1ccc(S(=O)(=O)N2CCCC2CNC(=O)C(=O)Nc2ccc(F)cc2)cc1 (stereo unspecified) | 9% | 5µM* | 1 | u | -29% | u
COc1cccc(OC)c1OCCOc1ccc(C(=O)c2ccccc2)cc1 | 32µM* | u | -66* | -13% | u | i
CC(C)C[C@H]1COc2c(Cl)cccc2S(=O)(=O)N1Cc1cccc(Cl)c1 | x | x | -17 | x | u | x
COc1ccc(/C=C/C(=O)c2ccc([N+](=O)[O-])o2)cc1 | 25µM* | x | 44 | u | x | u
Cc1cc2c(c(-c3ccc4nc(C)ccc4c3)c1)OC(CNC(=O)Cc1ccn(C)c1)C2 (stereo unspecified) | 5% | x | x | -15% | x | -25%
O=C(Nc1ccc([N+](=O)[O-])cc1)C1CC1(c1ccccc1)c1ccccc1 (stereo unspecified) | -22% | -8% | 35 | -17% | u | 1%
O=C(Nc1nccs1)c1sc2ccccc2c1Cl | 0% | 13µM* | 65 | -25% | 7.1µM* | -17%[1.46 µM]
COc1ccccc1-n1c(Cc2cccc3ccccc23)nnc1SCC(=O)O | x | x | 26 | x | x | x
Cc1cc(C(=O)O)c(C)n1-c1ccccc1 | -4% | 12% | 26 | -13% | 14% | -12%
COc1cc(CNCc2cccs2)ccc1OCc1ccccc1 | x | 11% | -31 | -14% | -84% | u
S=C(NCc1ccc(Cl)cc1Cl)NC1CCCCC1 | -6% | 8.9µM* | -78* | u | u | u
COc1cc(C2CC(=O)c3cnc(N4CCN(Cc5ccccc5)CC4)nc3C2)cc(OC)c1OC (stereo unspecified) | 16µM* | 23µM* | 38 | -14% | u | u
OCC1(Cc2ccccc2)CCN(Cc2cnc(-c3cccc4ccccc34)nc2)CC1 | u | 14%[46.1 µM] | 13 | -17% | u | i
CC1=C(C(=O)Nc2ccc(Cl)cc2)C(c2ccccc2C)n2ncc(C(=O)Nc3ccc(C)cc3)c2N1 (stereo unspecified) | -16% | u | -32 | -12% | 5.6µM* | -3%
CCN(CC)Cc1c(O)ccc2c(-c3ccccc3)cc(=O)oc12 | -30% | -15% | 13 | x | 21% | x
CC1(C(=O)Nc2ccc3c(c2)OCO3)CCN1C(=O)Cc1ccc(-c2ccccc2)cc1 (stereo unspecified) | 0% | x | -81* | -25% | x | u
COc1cc(OC)c(C(=O)O/N=C(\N)c2ccc(C)cc2)cc1OC | 19% | u | 20 | -22% | 7.9µM* | i
CC1CCN(CCCNC(=O)c2cc(Sc3ccc(F)cc3)nc3ccccc23)CC1 | -17% | -23%[46.1 µM] | -65* | -16% | x | i
CC(C)[C@@H]1CC[C@H](C)C[C@H]1OP(N)(=O)c1ccccc1 (stereo partly specified) | x | x | x | x | -2% | x
CCCCNC(=O)Cn1ncc2c(C)n(Cc3cccc(Cl)c3)c(C)c2c1=O | u | -13%[46.1 µM] | -22 | -15% | 2%[46.1 µM] | -7%
CC(C)OC(=O)[C@H](C)NC(=O)N1CCc2nc(COc3ccccc3)c3c(c2C1)CO[C@@H](C)C3 | x | x | x | x | -36%[14.2 µM] | x
CN(C)c1ccc(/C=N/N=C2/NC(=O)/C(=C/c3ccc([N+](=O)[O-])cc3)S2)cc1 | 8.9µM* | 2µM* | -22 | 2% | u | -21%
CC(C)Cc1ccc(C(C)C(N)=NCCc2ccccc2)cc1 (stereo unspecified) | -30% | u | -87* | -22% | 2.2µM* | u
SMILES | FMDV inh | Lassa entry inh | HCMV inh | Vaccinia Venus | Marburg entry inh | VACV mCherry inh
CCC1(CC)C(=O)NC(=O)NC1=NCCc1ccc(O)cc1 | 8% | 4% | -68* | 1% | 11% | x
CCn1cc(/C=C(\NC(=O)c2ccc(OC)c(OC)c2)C(=O)NCCCn2ccnc2)c2ccccc21 | 0% | 1%[46.1 µM] | 0 | -4% | -21%[46.1 µM] | 0%
CC(=O)Nc1ccc(SCC(=O)c2cc(C)n(Cc3cccs3)c2C)cc1 | 22µM* | u | -77* | -8% | u | -12%
O=C(NCc1cccs1)c1ccc2c(c1)sc1nc(-c3ccccc3)cn12 | 27% | 10%[46.1 µM] | x | -15% | x | -23%
NS(=O)(=O)c1ccc(CCNC(=O)c2cc(-c3cccs3)nc3ccccc23)cc1 | 1% | u | -39 | -18% | 7.9µM* | i
Cc1ccc(Oc2nc3c(c(=O)n(Cc4ccccc4F)c(=O)n3C)n2C)cc1 | 20µM* | -9% | -15 | x | u | x
O=C(Nc1ccc(Br)cc1)c1cc(S(=O)(=O)N2CCc3ccccc32)ccc1F | 0% | -16%[46.1 µM] | -18 | -22% | x | -25%
CC1CC(C)CN(c2ncc3c(n2)CC(c2ccccc2)CC3=O)C1 (stereo unspecified) | 0% | 2.8µM* | 1 | -15% | -15% | x
COc1ccc(C(=O)NC2CCCCCC2)cc1S(=O)(=O)N1CCCc2ccccc21 | 19% | 7.1µM* | -62* | -10% | u | -11%
Cc1cc(C)c(NC(=O)Cn2ccn(-c3cccc(Cl)c3)c(=O)c2=O)c(C)c1 | -14% | -3%[46.1 µM] | -39 | -2% | x | -5%
C=C1[C@@H](O)[C@@H]2O[C@]3(CC[C@H](/C=C/[C@@H](C)[C@@H]4CC(C)=CC5(O[C@H](C[C@@](C)(O)C(=O)OC)CC[C@H]5O)O4)O3)CC[C@H]2O[C@@H]1[C@@H](O)C[C@H](C)[C@H]1OC2(CCCCO2)CC[C@H]1C (stereo partly specified) | 10% | x | x | 1.3µM* | x | 1.3µM*
O=C([C@@H]1CC=C[C@@H]2CCN(C3CCCCC3)C(=O)[C@@H]21)N1CCOCC1 | x | x | x | -11% | x | i
CCC(OC(=O)CN1C(=O)C(=O)c2ccccc21)C(=O)Nc1ccccc1OC (stereo unspecified) | -15% | 19% | -63* | -5% | -11%[46.1 µM] | -16%
